# Screens: PubChem, National Center for Advancing Translational Sciences (NCATS)
# IL2 activator = activators of IL-2; activation, % (series mostly up to about 46 µM); 360,000 compounds, 0.065% hits; IL-2 activation reporter assay, cell-based qHTS; stimulated with anti-CD3/CD4/CD28 beads; in transgenic mouse T cells; in the data active = activation above about 50%; inconclusive = mostly about 30% to 49%; note: 0% is about no effect
#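 Unstimulated transgenic mouse T cells, 750 per well, received compound and, after 60 minutes, anti-CD3/anti-CD4 bead plus anti-CD28 stimulation. EGFP and DsRed were quantified after 18 hours.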
# Nrf2 block = inhibitors of Nrf2 signaling | A549 ARE-Fluc reporter, luciferase luminescence, 18-24 h | Potency, µM (series often up to 46 µM), for the others: top-dose activity change, negative = inhibition, actives largely listed as inhibitors | 360,000 compounds, 2.1% hits; note: potency is the fitted concentration of half-maximal effect; % is set by controls: 0 for no effect and ±100 for the full control effect; nearly all actives have a fitted effect of over 60% in size
#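 Nrf2 function is reported as luminescence of an ARE-controlled luciferase in A549 cells. Compounds were tested at several concentrations, and a CellTiter-Fluor read on the same wells flagged cytotoxicity.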
# Nrf2 ARE act = Nrf2 pathway activation; Potency, µM (titrated, usually from 46.1 µM), for the others: top-dose activation, most hits filed as activators; 410,000 compounds, 0.31% hits; AREc32 ARE-luciferase reporter (MCF7-derived line), luminescence, 24 h; note: potency is the fitted concentration of half-maximal effect; % of control where 0% means no effect; nearly all actives have a fitted effect of over 65% in size
#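 Reporter line AREc32 (ARE-Fluc), seeded overnight in OPTI-MEM with 5% FBS; compound pin-transferred, 24 hr at 37 deg C, 5% CO2; luminescent read-out.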
# A549 tox = counter-screen for Nrf2 inhibitors: cytotoxicity in A549 cells; A549 ARE-Fluc cells, CellTiter-Fluor viability, 18-24 h; Potency, µM (series often up to 46 µM), for inactives: top-dose activity change, negative = cytotoxicity, actives largely listed as inhibitors; 390,000 compounds, 0.16% hits; AID 504648; note: potency is the fitted concentration of half-maximal effect; % is set by controls: 0 for no effect and ±100 for the full control effect
#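 A549 ARE_Fluc cells in 5% FBS OPTI-MEM were exposed to compounds in concentration-response for 18-24 h at 37 deg C. Viability was read by CellTiter-Fluor fluorescence (Ex 405/Em 525) after 30 min, before the luciferase read.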
# * = called active by the depositor; ? = inconclusive; . = no result given; [ ] = remark or other dose. An excerpt weighted towards active compounds, which were near 2.3% of everything screened. Unless noted, calls come from the whole dose curve; as a rule, active = well fitted curve in the direction sought with a large enough effect; inconclusive = small, poorly fitted or top-dose-only effect, or another doubt; inactive = no such curve, though single readings can be large; an effect the other way counts as inactive or inconclusive.
SMILES,IL2 activator,Nrf2 block,Nrf2 ARE act,A549 tox
CCOc1ccc(Cc2c(Cl)nc(SC)nc2N(C)C)cc1,0,13µM*,0%,15%
O=C(CC1(O)C(=O)Nc2cc(Cl)cc(Cl)c21)c1ccccc1O (configuration not stated),1,-27%,16µM*,-13%
O=C(Nc1ccccn1)c1ccc(Cl)c(S(=O)(=O)N2CCc3ccccc32)c1,-1,21µM*,-1%,-23%
COc1ccc2nc(NC(=O)c3ccccc3F)sc2c1,1,1.3µM*,?,7%
Cc1ccc(C)c(NC(=O)CN(C)C(=O)c2ccc3[nH]c4c(c3c2)CC(C)CC4)c1 (configuration not stated),-4,18µM*,3%,?
O=C(c1cccc2ccccc12)N1CCN(S(=O)(=O)c2ccccc2)CC1,.,-2%,.,6%
Cc1cc(C)c(OCC(=O)N(Cc2ccc(N(C)C)cc2)CC2CCCO2)c(C)c1 (configuration not stated),.,?,1%,-3%
O=c1c(Cl)c(N/N=C/c2ccc(Br)cc2)cnn1-c1ccccc1,-2,?,7.1µM*,-20%
COc1cccc(NC(=O)CS(=O)(=O)Cc2nc(-c3ccc(C)cc3)oc2C)c1,-1,26µM*,1%,-15%
CCN(CC)c1ccc(/C=N/N2C(=O)c3ccccc3C2=O)c(O)c1,?,5%,2%,-9%
CC1(C)CC(=O)C=C(C(=O)N2CCCC(C(=O)c3cc(F)ccc3F)C2)O1 (configuration not stated),3,.,1%,.
CCN(Cc1ccccc1)C(=O)CN1C(=O)COc2ccc(S(=O)(=O)N(CC)CC)cc21,.,7%,0%,6%
Clc1ccsc1-c1csc(-c2cccnc2)n1,0,.,2.2µM*,?
O=C1CCN(CCc2ccccc2)CCN1C(CSc1ccc(Br)cc1)c1ccccc1 (configuration not stated),.,5%,.,-10%
Cc1cc(C)c(S(=O)(=O)Nc2ccc(-c3ccc(N4CCCCC4)nn3)cc2)cc1C,.,.,4%,?
CCN(CC)CCN1C(=O)c2cccc3cc(N)cc(c23)C1=O,-2,?,-2%,?
O=C(c1ccc2c(=O)n(CC3CCCO3)c(=S)[nH]c2c1)N1CCN(C(=O)c2ccco2)CC1 (configuration not stated),.,-1%,.,9%
CC(=O)c1ccc(NC(=O)c2ccc(-c3nc(CSc4ccc(C)cc4)c(C)o3)cc2)cc1,.,?,1%,-12%
Cc1ccc(NC(=O)COc2ccc(Cl)cc2Cl)cc1S(=O)(=O)N1CCOCC1,-5,21µM*,4%,?
Cn1c(SCc2ccc(F)cc2)nc2ccc(C(=O)NCc3ccc(Cl)cc3)cc21,.,15µM*,3%,2%
COc1ccc(NC(=O)c2cc(S(=O)(=O)NCCC3=CCCCC3)ccc2F)cc1,.,.,0%,-15%
CN(C)c1ccc(/C=C/c2ccncc2)cc1,1,2%,5%,-17%
Cc1ccc(NC(=O)C2CCN(S(=O)(=O)c3c(C)noc3/C=C/c3ccco3)CC2)nc1,1,16µM*,19%,-1%
CCOc1ccc2nc(NC(=O)c3nc(SC(C)C)ncc3Cl)sc2c1,.,-15%,0%,?
CCOc1ccc(CCN2C(=S)N([C@@H](Cc3ccc(O)cc3)CN3CCCC3CN3C(=S)NC[C@@H]3Cc3ccc(O)cc3)C[C@@H]2CC(C)C)cc1 (some centres not stated),-1,16µM*,-1%,-11%
SMILES,IL2 activator,Nrf2 block,Nrf2 ARE act,A549 tox
Cn1c(-c2ccccc2)cccc1=O,1,.,1%,-1%
O=C1N/C(=N/N=C/c2ccco2)SC1Cc1ccccc1 (configuration not stated),2,0%,?,0%
CC(Sc1nc(N)c2c3c(sc2n1)CSC(C)(C)C3)C(=O)Nc1ccccc1 (configuration not stated),-1,18µM*,4%,?
CCC(=O)NC(c1ccco1)c1cc(Cl)c2c(c1O)NCCC2 (configuration not stated),.,-6%,.,-3%
O=C(CSc1nnc(COc2ccc(Cl)cc2)n1Cc1ccco1)c1ccccc1F,-1,13µM*,0%,?
CCCCN=C1NN=C(c2ccc3c(c2)OCCO3)CS1,-1,?,-1%,-3%
CCOC(=O)C1=C(Cc2ccc(F)cc2)C(=O)c2ccccc2C1=O,4,.,9%,16µM*
COc1ccc(-c2csc(NC(=O)CSCc3c(C)noc3C)n2)c(OC)c1,-1,16µM*,6%,-15%
O=C(Nc1cccnc1)C1(F)C(F)(F)C(F)(F)C(F)(F)C(F)(F)C1(F)F,0,.,10µM*,0%
O=C(c1ccco1)N(Cc1ccc(Cl)cc1)C1CCS(=O)(=O)C1 (configuration not stated),1,26µM*,1%,-1%
CC1CCC(C(=O)NC(C(=O)OCC(=O)c2ccc(Br)cc2)C(C)C)CC1 (configuration not stated),.,?,0%,0%
CC(C)(C)n1nnnc1C(c1cccs1)N(Cc1ccccc1)Cc1ccco1 (configuration not stated),-1,21µM*,9%,-9%
O=c1[nH]c(C2CCN(S(=O)(=O)c3cccc(Cl)c3)CC2)nc2c1nnn2Cc1ccccc1,-3,15µM*,5%,?
CCOc1ccccc1NC(=O)Nc1ccc2c(c1)OCO2,0,10%,0%,13%
N#CN1CCC(NS(=O)(=O)c2cccc(C(F)(F)F)c2)CC1,.,-19%,.,1%
O=C(COc1ccc(Cl)cc1)c1ccc(O)cc1O,-2,7.3µM*,3%,-15%
Cc1cc2c(s1)c1cnn(Cc3c(F)cccc3F)c(=O)c1n2C,.,-16%,.,7%
Cc1ccc(NC(=O)c2ccccc2NS(=O)(=O)c2ccc(Cl)s2)cc1S(=O)(=O)N1CCOCC1,0,23µM*,2%,?
COc1ccc(-n2cc(C(=O)N(C)c3cc(C)ccc3OC)c3ccccc3c2=O)cc1,.,11%,4%,0%
COc1ccc2[nH]c3c(NCc4ccco4)ncnc3c2c1,2,?,3.2µM*,7%
COC(=O)c1cc(NC(=O)c2ccc(Cn3cc(Cl)cn3)o2)cc(C(=O)OC)c1,-1,21µM*,0%,?
Cc1cccc(N2CCN(S(=O)(=O)c3ccc4c(c3)NC(=O)C(C)S4)CC2)c1C (configuration not stated),-6,-28%,-1%,-6%
CC(OC(=O)/C=C/c1ccco1)C(=O)NC1CCCCC1C (configuration not stated),0,13µM*,0%,-7%
COc1ccc(N2CCN(c3nc4c(c(=O)n(C)c(=O)n4C)n3Cc3ccccc3)CC2)cc1,-1,?,3%,-19%
Cc1noc(C)c1CSc1nc2sc3c(c2c(=O)n1C)CCCC3,1,?,-1%,?
COc1ccc(OCc2ccc(-c3nc(C#N)c(N4CCN(C)CC4)o3)o2)cc1,.,-23%,0%,-3%
COc1ccc(C2Nc3ccc(NC(=O)CO)cc3C(=O)N2Cc2cccc(Cl)c2)cc1COc1ccc(NC(C)=O)cc1 (configuration not stated),.,?,.,-20%
